We go through 29 molecules from the supplement of paper PMC11624193, “Coupling cellular drug-target engagement to downstream pharmacology with CeTEAM” (Nature Communications, 2024).

Each structure is given as a SMILES string. “And” between values parts separate entries of the source, which are not always exact repeats. Equal entries are not always repeated. Structures can show the parent of a compound that is named as a salt. A number with no mark means an inactive call.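 Rule for the calls: active = log2 fold change beyond 2 SD from the library mean after excluding viability outliers; inactive = within 2 SD.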

The target in the first experiment is PARP1 L713F-nLuc biosensor (HCT116) (UniProt P09874). Description: PARP1 L713F-nLuc/akaLuc ratio relative to DMSO control (biosensor stabilization) (fold change); higher = more PARP1 biosensor stabilization (target engagement / stabilizer), active = hit call of the paper. The note with it: stock concentration (mM; final µM = stock mM x 1): 2; 24 h.
PARP1 L713F-nLuc biosensor (HCT116), sequence (P09874 whole entry L713F, looked up): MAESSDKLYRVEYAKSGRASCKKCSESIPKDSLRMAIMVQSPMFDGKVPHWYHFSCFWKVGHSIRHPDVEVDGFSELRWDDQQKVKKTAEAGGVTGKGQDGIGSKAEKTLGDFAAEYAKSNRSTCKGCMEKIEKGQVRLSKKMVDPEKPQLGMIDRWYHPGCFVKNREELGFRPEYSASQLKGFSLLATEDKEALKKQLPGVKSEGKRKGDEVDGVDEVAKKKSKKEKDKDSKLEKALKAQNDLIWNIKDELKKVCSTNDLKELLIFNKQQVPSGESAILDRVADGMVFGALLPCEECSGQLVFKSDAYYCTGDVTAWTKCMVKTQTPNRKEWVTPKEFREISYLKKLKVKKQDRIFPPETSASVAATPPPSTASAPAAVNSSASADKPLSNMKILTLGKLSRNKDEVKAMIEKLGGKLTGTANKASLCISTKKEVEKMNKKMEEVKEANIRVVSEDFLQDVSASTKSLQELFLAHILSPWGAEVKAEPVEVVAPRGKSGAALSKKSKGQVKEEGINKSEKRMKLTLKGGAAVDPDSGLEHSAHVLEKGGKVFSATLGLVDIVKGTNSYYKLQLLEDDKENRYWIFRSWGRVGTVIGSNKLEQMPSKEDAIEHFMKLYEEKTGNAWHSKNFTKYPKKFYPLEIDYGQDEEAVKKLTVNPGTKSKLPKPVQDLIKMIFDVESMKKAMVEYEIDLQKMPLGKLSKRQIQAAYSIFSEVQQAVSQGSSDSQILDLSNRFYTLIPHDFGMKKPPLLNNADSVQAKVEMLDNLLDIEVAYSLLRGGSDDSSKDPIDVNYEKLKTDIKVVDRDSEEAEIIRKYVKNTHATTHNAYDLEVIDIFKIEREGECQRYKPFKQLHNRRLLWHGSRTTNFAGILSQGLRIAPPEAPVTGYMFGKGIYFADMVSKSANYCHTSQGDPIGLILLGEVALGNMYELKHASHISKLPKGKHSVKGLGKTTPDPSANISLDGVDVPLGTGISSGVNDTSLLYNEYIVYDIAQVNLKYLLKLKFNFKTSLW
On to `CN(C)c1ccc(-c2nc3ncc(Cl)c(N4CCN(CC(=O)Nc5nccs5)CC4)c3[nH]2)cc1`, for which the “PARP1 L713F-nLuc/akaLuc ratio” value is 0.845.

On to `Cn1cc(C[C@@H](N)C(=O)O)c2ccccc21` [Indoximod (NLG-8189?], for which the “PARP1 L713F-nLuc/akaLuc ratio” value is 0.857.

`CCN(c1cc(-c2ccc(CN3CCOCC3)cc2)cc(C(=O)NCc2c(C)cc(C)[nH]c2=O)c1C)C1CCOCC1` [Tazemetostat (EPZ-6438)]: the “PARP1 L713F-nLuc/akaLuc ratio” value is 1.21.

Still in this experiment, the particulars now being: stock concentration (mM; final µM = stock mM x 1): 10; 24 h.
For `O=C(Nc1cccnc1)N1CCC(Cc2cccc(Oc3ccc(C(F)(F)F)cn3)c2)CC1`, the “PARP1 L713F-nLuc/akaLuc ratio” value was 0.451. Same read-out and setting: the result for `COc1ccc2c(=O)c(-c3ccccc3)coc2c1` [7-Methoxyisoflavone] reads 0.63. Same read-out and setting: the result for `COc1cc(Nc2ncc3c(n2)-c2ccc(Cl)cc2C(c2c(F)cccc2OC)=NC3)ccc1C(=O)O` [Alisertib] reads 0.939; that for `O=c1[nH]nc2c3c(cccc13)N=C(CN1Cc3ccccc3C1)N2`, 8.18 (active). In the case of `CN(C)C(=N)NC(=N)N` [Metformin (hydrochloride)], the “PARP1 L713F-nLuc/akaLuc ratio” value was 0.94. `CC1=C(CC[C@@H](C)CO[C@@H]2O[C@H](CO)[C@@H](O)[C@H](O)[C@H]2O)O[C@H]2C[C@H]3[C@@H]4CC=C5C[C@@H](O[C@@H]6O[C@H](CO)[C@@H](O[C@@H]7O[C@@H](C)[C@H](O)[C@@H](O)[C@H]7O)[C@H](O)[C@H]6O[C@@H]6O[C@@H](C)[C@H](O)[C@@H](O)[C@H]6O)CC[C@]5(C)[C@H]4CC[C@]3(C)[C@@H]12` [Pseudoprotodioscin]: the “PARP1 L713F-nLuc/akaLuc ratio” value was 0.989. The same measure, in the same setting: the result for `C[C@@H]1C[C@H]2[C@@H]3CCC4=CC(=O)C=C[C@]4(C)[C@@]3(F)[C@@H](O)C[C@]2(C)[C@@]1(O)C(=O)CO` [Dexamethasone (DHAP)] reads 1.03; that for `CC(C)(C)NC(=O)[C@H]1CC[C@H]2[C@@H]3CC[C@H]4NC(=O)C=C[C@]4(C)[C@H]3CC[C@]12C` [Finasteride], 1.22; that for `COc1ccccc1C(=O)Nc1cc2c(cc1N1CCCCC1)n(C)c(=O)n2C`, 1.25. The same measure, in the same setting: next, `CC(=O)c1c(C)cc2cccc(O)c2c1O` [Nepodin]: 0.91; `Cn1ncc(Cl)c1-c1cc(C(=O)N[C@H](CN)Cc2ccc(F)c(F)c2)oc1Cl`: 0.603; `O=C(Nc1cccc(Nc2nccc(Nc3cccc(C(F)(F)F)c3)n2)c1)C1CC1` [Aurora kinase inhibitor-3]: 1.49. Still for that read-out and setting: next, `NC(=O)c1ncn(C2OC(CO)C(O)C2O)c1N` (centres undefined) [AICAR (phosphate)]: 1.04. Consider `COc1cc(/C=C/C(=O)O[C@H]2CC[C@]34C[C@]35CC[C@]3(C)[C@@H]([C@H](C)CCC=C(C)C)CC[C@@]3(C)[C@@H]5CC[C@H]4C2(C)C)ccc1O` [γ-Oryzanol], for which the “PARP1 L713F-nLuc/akaLuc ratio” value was 1.11. On the same count and under the same terms, next, `Cn1cc(CCn2cnc(-c3cnn(C)c3)c2-c2ccc(C#N)cc2)cn1`: 0.997; `N#Cc1ccnc(N2C(=O)CC[C@H]2C(=O)N(c2cncc(F)c2)[C@H](C(=O)NC2CC(F)(F)C2)c2ccccc2Cl)c1` [Ivosidenib (AG-120)]: 0.863. In the case of `CCS(=O)(=O)N1CC(CC#N)(n2cc(-c3ncnc4[nH]ccc34)cn2)C1` [Baricitinib], the “PARP1 L713F-nLuc/akaLuc ratio” value was 0.881.

Take `N#C/C(=C\c1ccc(O)c(O)c1)C(=O)NCc1ccccc1`: the “PARP1 L713F-nLuc/akaLuc ratio” value was 1.13 and 0.936. The same measure, in the same setting: the result for `C[C@H](NC(=O)/C(C#N)=C/c1cccc(Br)n1)c1ccccc1` reads 0.804; that for `OC1CCC(Nc2ncc3nc(Nc4c(F)cc(F)cc4F)n([C@H]4CCOC4)c3n2)CC1` (some centres undefined) [Tanzisertib(CC-930)], 1.11. Still for that read-out and setting: the result for `Cc1c(Cn2c(C)nc3c(C(=O)O)cc(N4CCOCC4)cc32)cccc1C(F)(F)F` reads 1.38; that for `Cc1cc([C@@H](C)Nc2ccccc2C(=O)O)c2nc(N3CCOCC3)cc(=O)n2c1`, 0.617; that for `Nc1c(S(=O)(=O)c2ccccc2)c2nc3ccccc3nc2n1-c1ccc(F)cc1`, 1.04.

`COc1cc(OC)c(/C=C/S(=O)(=O)Cc2ccc(OC)c(NCC(=O)O)c2)c(OC)c1`: the “PARP1 L713F-nLuc/akaLuc ratio” value is 0.583. On the same count and under the same terms, the result for `COc1cc2nccc(Oc3ccc(NC(=O)NC4CC4)c(Cl)c3)c2cc1C(N)=O` [Lenvatinib (E7080)] reads 0.673; that for `O=C(O)c1cccc(CN2C(=O)/C(=C(\c3ccccc3)c3ccc(Cl)cc3)c3ccccc32)c1`, 1.18.
